Out of some 4,000 compounds screened, about 350 (8.8%) were called active.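 How the source made its calls: active means calcium fluorescence ratio at least three times the spread of buffer wells, meaning a non-specific response in parental cells; inactive means the rest.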 Only a sample is shown.

This experiment in a line: calcium response in parental HEK293 cells, primary screen, counter-screen for MrgX1 agonist project, cell-based, Fluo-4 calcium flux, duplicate, agonist mode (AID 624115). The note with it: parental HEK293, Fluo-4 calcium fluorescence (FDSS), at 10 µM; stronger effect = higher value. (The purpose of a counterscreen is to sort out artefacts and off-target activity.)
As to `O=C1Cc2ccccc2Sc2ccc(Cl)cc21`, the fluorescence ratio F(max-min)/F0 entry is “inactive”. The same measure for `O=C1CCCN1CCCNC(=S)Nc1ccc(F)c(Cl)c1`: “inactive”; for `O=C(COc1ccc(Cl)cc1)NC(=S)Nc1ccccc1N1CCOCC1`: “inactive”. The same measure for `CC(C)(C)n1c(=O)[nH]c2c(c1=O)CCC2`: “inactive”. The same measure for `O=C(CSc1c2c(nc3ccc(Cl)cc13)CCCC2)NCc1ccco1`: “inactive”; for `O=C1C(Cc2ccc(O)cc2)NC(=S)N1Cc1ccccc1` (stereo not given): “inactive”; for `COc1cc2c(cc1O)C(SC)=NC(C)(C)C2`: “inactive”. Consider `CCN(CC)CC(=O)Nc1nn(-c2ccccc2)nc1C(N)=O`, for which the fluorescence ratio F(max-min)/F0 entry is “inactive”.

For `O=C(c1cccc(S(=O)(=O)Nc2ccccc2Cl)c1)N1CCN(C(=O)c2ccco2)CC1`, the fluorescence ratio F(max-min)/F0 result is “inactive”. For the molecule `COc1ccccc1Oc1nc(-c2cccnc2)nc2ccccc12`, the fluorescence ratio F(max-min)/F0 entry was “inactive”.

For `COc1ccc(C(=O)NC2CCCc3c2cnn3-c2cccc(C)c2C)c(OC)n1` (stereo not given), the fluorescence ratio F(max-min)/F0 result is “inactive”. In the case of `Cc1cc(Br)ccc1NC(=O)c1cnc(N2CCN(c3ccccn3)CC2)c2ccccc12`, the fluorescence ratio F(max-min)/F0 entry was “inactive”.

As to `O=C(COC(=O)C1CCN(S(=O)(=O)c2ccc3c(c2)OCCO3)CC1)Nc1ccccc1OC(F)F`, the fluorescence ratio F(max-min)/F0 entry was “inactive”. The same measure for `O=C(CC(O)(C(F)(F)F)C(F)(F)F)Nc1ccc(Cl)c(Cl)c1`: 45.3 (active). The same measure for `N#CC1=C(N)Oc2c(sc3ccccc23)C1c1ccco1` (stereo not given): “inactive”. The same measure for `CC1(C)CC2CC(C)(CN2c2ncnc3ccc(Br)cc23)C1` (stereo not given): “inactive”. On to `Clc1ccc(-c2nc3ccccn3c2CN2CCSCC2)cc1`, for which the fluorescence ratio F(max-min)/F0 entry is “inactive”.

Turning to `COc1cccc(CNC(=O)C2CCN(S(=O)(=O)c3cccc4cccnc34)CC2)c1`, the fluorescence ratio F(max-min)/F0 result was “inactive”. In the case of `COc1ccc(C2SCCN2S(=O)(=O)c2ccccc2)cc1OC` (stereo not given), the fluorescence ratio F(max-min)/F0 result is “inactive”. The same measure for `Cc1ccc(Cc2cnc(N)s2)o1`: “inactive”; for `Cc1ccc(C(C(=O)NC2CCCCC2)N(C(=O)c2csnn2)C2CC2)o1` (stereo not given): “inactive”. The same measure for `COc1ccc(NC(=O)c2cc(-c3ccc(C)o3)nc3ccccc23)cc1`: “inactive”; for `COc1ccc(Nc2nnc(C)c3ccccc23)cc1`: “inactive”; for `COc1ccc([N+](=O)[O-])cc1NC(=O)COC(=O)/C=C/c1ccco1`: “inactive”. The same measure for `COC(=O)c1sccc1NS(=O)(=O)c1ccc(F)cc1F`: “inactive”; for `CCCCOC(=O)CNc1nnc(SCC(=O)OCC)[nH]c1=O`: “inactive”.

As for `CCOc1ccc(NC(=O)CCNC(=O)c2ccc(Br)cc2)cc1`, the fluorescence ratio F(max-min)/F0 entry was “inactive”.

As for `Cc1ccnc(-n2sc3ccccc3c2=O)n1`, the fluorescence ratio F(max-min)/F0 entry is “inactive”. The same measure for `OCc1ccc(OCCCOc2cccc3cccnc23)cc1`: “inactive”. Turning to `Cc1ccnc(NC(=O)C(C)N2C(=O)c3ccccc3C2=O)c1` (stereo not given), the fluorescence ratio F(max-min)/F0 entry is “inactive”. In the case of `Nc1ccc(Oc2ccc(Cl)cc2)cc1`, the fluorescence ratio F(max-min)/F0 result was “inactive”. As to `Clc1ccc(C=NC23CN4CN(CN(C4)C2)C3)cc1`, the fluorescence ratio F(max-min)/F0 entry is “inactive”.

For `CC1CCCCN1S(=O)(=O)c1ccc(C(=O)Nc2nnc(-c3cccs3)o2)cc1` (stereo not given), the fluorescence ratio F(max-min)/F0 result is “inactive”. The same measure for `Cc1cc(=O)oc2cc(NC(=O)C3CC(=O)N(Cc4ccccc4)C3)ccc12` (stereo not given): “inactive”; for `Cc1ccc(-n2cnc3ncnc(-c4ccccc4)c32)cc1`: “inactive”.

For `O=C(Nc1ccc(Br)cc1F)C1CC(=O)N(C2CCCCC2)C1` (stereo not given), the fluorescence ratio F(max-min)/F0 result is “inactive”. The same measure for `CCCCCCCCCCOC(=O)Cn1c(COc2cccc(OC)c2)[n+](C)c2ccccc21`: “inactive”; for `OCCn1c(-c2ccccc2)csc1=Nc1ccccc1`: “inactive”. The same measure for `CCSc1nsc(NC(=O)Nc2cccc(C(C)=O)c2)n1`: “inactive”; for `CC(Oc1ccc(F)cc1)C(=O)Nc1ccccc1C(=O)NC1CC1` (stereo not given): “inactive”. The same measure for `Brc1ccccc1C1Nc2cccc3cccc(c23)N1`: “inactive”. In the case of `Cc1ccc2nc(-c3ccc(NC(=O)c4cccnc4)cc3)oc2c1`, the fluorescence ratio F(max-min)/F0 entry was “inactive”. The same measure for `CC1CCN(S(=O)(=O)c2nnc(NC(=O)COc3ccccc3F)s2)CC1`: “inactive”; for `CCc1cc2c(SCC(=O)Nc3ncc(Cl)c(C)c3Cl)ncnc2s1`: “inactive”; for `Cc1c(C)c2c(OCC(=O)N[C@@H](C(=O)O)c3ccccc3)cc3c(c2oc1=O)CCC(C)(C)O3`: “inactive”. The same measure for `COc1ccc2c(c1)OC(O)(C(F)(F)C(F)F)CC2=O` (stereo not given): 87.4 (active). The same measure for `COC(=O)c1ccc(COC(=O)C2CCN(S(=O)(=O)c3c(Cl)cccc3Cl)CC2)o1`: “inactive”; for `Cc1nc(N2CCN(c3ccccn3)CC2)c2c(C)c(C(=O)Nc3ccc(F)c(Cl)c3)sc2n1`: “inactive”; for `CC(=O)N1c2ccc(S(=O)(=O)N3CCCC(C(=O)Nc4cccc(Cl)c4)C3)cc2CC1C` (stereo not given): “inactive”. Turning to `FC(F)(F)c1cc(-c2cccs2)nc(NCc2ccco2)n1`, the fluorescence ratio F(max-min)/F0 result is “inactive”. The same measure for `COc1ccc(C(=O)Nc2c(N)nc(SCC(=O)N3CCC(C)CC3)[nH]c2=O)cc1OC`: “inactive”; for `NC(=O)c1c(Nc2nc3c(F)cccc3s2)sc2c1CCCC2`: “inactive”.

`CCCc1nc2c(c(=O)c3ccccc3n2C)c(=O)n1C1CCCCCC1`: the fluorescence ratio F(max-min)/F0 entry was “inactive”. As for `O=C(c1ccc(O)cc1)c1ccc(C(=O)O)c(C(=O)O)c1`, the fluorescence ratio F(max-min)/F0 entry is “inactive”. The same measure for `COc1ccc(Cc2nc(-c3ccccn3)no2)cc1OC`: “inactive”.

The record behind these values is PubChem BioAssay AID624115 (Johns Hopkins Ion Channel Center, 2012).
